Screening results from PubChem.
Marburg entry inh – qHTS for inhibitors of binding or entry into cells for Marburg Virus; Marburg virus pseudotyped entry inhibition, cell reporter; Potency, µM (doses to about 37.8 µM), most hits filed as inhibitors; 300,000 compounds, 1.8% hits; calls by dose curve; tested in HEK293 cells
LASV entry inh – qHTS for Inhibitors of binding or entry into cells for Lassa Virus | 300,000 compounds, 1.2% hits | AID 540256, 2011 | Potency, µM (highest dose often 37.9 µM), most hits filed as inhibitors | Lassa virus pseudotype entry inhibition, cell reporter; calls by dose curve; tested in HEK293 cells; note: nearly all actives have a fitted effect of over 50% in size
FMDV inh – High Throughput Screening for Foot and Mouth Disease Virus Antivirals; 410,000 compounds, 1.2% hits; FMDV antiviral cell-based qHTS; Potency, µM (series often up to 57.9 µM), most hits filed as inhibitors; calls by dose curve; tested in HEK293T cells; note: read-out not given here; nearly all actives have a fitted effect of over 45% in size
HCMV antiviral – qHTS Assay for inhibitors of the human cytomegalovirus (HCMV) | AID 1259415, 2018 | HFF cells, HCMV-luciferase reporter, 72 h; active compounds read low | 410,000 compounds, 4.5% hits | activity change, negative = inhibition, % at 57.5 µM; in the data active = activity change below about -60%; inconclusive = no clear call, values can overlap the other calls; inactive = above about -39%
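Inhibition of viral replication was scored as loss of reporter luminescence in HFFs infected with HCMV-luciferase (MOI 1 PFU/cell) for 72 h; compounds tested at 2 doses, normalized to buffer and Salinomycin controls.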
HCV inh – qHTS Assay for Inhibitors of Hepatitis C Virus (HCV). Huh7.5.1 HCVcc-Cre infection, luciferase reporter, 44 h. Potency, µM (series often up to 41.8 µM), hits mostly inhibitors. AID 651820, 2012. 340,000 compounds, 3.4% hits; active = well fitted inhibition curve with a large enough effect; inconclusive = small, poorly fitted or top-dose-only effect, or another doubt; inactive = no such curve, though single readings can be large or run the other way
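Reporter virus HCVcc-Cre (~0.5 moi) infects cells exposed to compound; seeding density 1,000 cells/well with 4 h settling beforehand. Luminescence, 15 sec read, taken 44 h post-infection following a 15 min RT substrate incubation.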
Large screens that a line does not name were inactive. An excerpt weighted towards active compounds, which were near 7.9% of everything screened.

CCOc1ccc(-c2cc3nc(C4CCN(C(=O)OC(C)(C)C)CC4)c(C(=O)Nc4ccc(C)cc4C)cn3n2)cc1	Marburg entry inh inconclusive, LASV entry inh inconclusive (no result: HCV inh)
CC(=O)N1N=C(c2ccncc2)CC1c1ccccc1O (stereo not drawn)	Marburg entry inh inconclusive
Cc1nc(-c2cccc(NC(=O)C3CCCCC3)c2)cs1	HCV inh inconclusive (no result: Marburg entry inh, LASV entry inh)
Nc1c2c(nc3ccc(Br)cc13)N(Cc1ccccc1)CC2	HCV inh 10µM
Cc1ccc2nc3c(cc(C(=O)NCc4ccco4)c(=N)n3Cc3ccco3)c(=O)n2c1	Marburg entry inh inconclusive, HCMV antiviral -61, HCV inh 4.5µM
O=[N+]([O-])c1cc(-c2nc(-c3ccccc3)no2)ccc1N1CCCCC1	HCMV antiviral -88 (no result: HCV inh)
Cc1ccc(Cl)cc1N1CCN(C(=O)c2cn(C3CCCCC3)c(=O)c3c2c2ccccc2n3C)CC1	Marburg entry inh inconclusive, LASV entry inh inconclusive (no result: HCV inh)
CC(=O)N1N=C(c2ccccc2)CC1c1cn(Cc2ccccc2)c2ccccc12 (stereo not drawn)	Marburg entry inh inconclusive, LASV entry inh inconclusive, FMDV inh 32µM, HCMV antiviral -87, HCV inh 25µM
CCOc1ccc2ncc(S(=O)(=O)c3ccccc3)c(N3CCN(c4ccc(OC)cc4)CC3)c2c1	Marburg entry inh inconclusive, LASV entry inh inconclusive, HCV inh inconclusive
CSc1nc(NCC(C)O)c2c3c(sc2n1)CN(C)CC3 (stereo not drawn)	none (no result: Marburg entry inh, LASV entry inh)
O=C(c1cc(COc2ccc(F)cc2Cl)on1)N1CCCCCC1	HCV inh inconclusive (no result: Marburg entry inh, LASV entry inh)
N#Cc1ccccc1NC(=O)CSc1ccc([N+](=O)[O-])cn1	HCMV antiviral -66
CCOc1ccc(CCNC(=O)Cn2c(-c3cccs3)cc3cc(F)ccc32)cc1OCC	Marburg entry inh inconclusive, LASV entry inh 11.2µM (no result: HCV inh)
CC(C)(C)CC(=O)NCC(c1ccc2c(c1)OCO2)N1CCN(c2ccccc2)CC1 (stereo not drawn)	none (no result: Marburg entry inh, HCV inh)
CCC1CN(CC(=O)NC(C)c2cn(C)nc2C)Cc2cc(OC)ccc2O1 (stereo not drawn)	none (no result: Marburg entry inh, LASV entry inh, HCMV antiviral, HCV inh)
COc1cc(C(=O)OCc2cccc(S(=O)(=O)N3CCOCC3)c2)ccc1OCC(C)C	HCV inh 10µM (no result: Marburg entry inh, LASV entry inh)
NC(=O)c1cccc(-c2ccnc3c2CC(C(=O)Nc2cccc(C(F)(F)F)c2)O3)c1 (stereo not drawn)	FMDV inh 28.2µM (no result: Marburg entry inh, LASV entry inh, HCV inh)
COc1cc2c3c(cccc3c1)C(=O)N(CCN1CCCC1)C2=O	HCMV antiviral -97.8 (no result: Marburg entry inh, LASV entry inh, HCV inh)
CCCCOc1ccc(C(C)NC(=O)CCS(=O)(=O)Cc2ccccc2F)cc1 (stereo not drawn)	HCMV antiviral -66
O=C(NCCc1nnc2n1CCN(Cc1ccc(F)cc1)CC2)c1ccco1	none (no result: Marburg entry inh, LASV entry inh, HCMV antiviral, HCV inh)
Cc1ccc(CNC(=O)CCCn2nc(C)n3c(cc4sccc43)c2=O)cc1	none (no result: LASV entry inh, HCV inh)
COc1cc(/C=N/n2c(-c3ccc4c(c3)NC(=O)CO4)csc2=Nc2cccc(C)c2)ccc1O	Marburg entry inh inconclusive, LASV entry inh 23µM, FMDV inh inconclusive, HCMV antiviral -96, HCV inh 7.1µM
Cc1ccc2cc3c(nc2c1)N(c1ccccc1)CC3	HCMV antiviral inconclusive, HCV inh inconclusive
CC(C)Oc1ccc(C(=O)Nc2nc3c(s2)CC(C(C)(C)C)CC3)cc1 (stereo not drawn)	FMDV inh inconclusive, HCMV antiviral inconclusive (no result: HCV inh)
CCC(CC)C(=O)N1c2ccccc2C(C)(c2ccccc2)CC1(C)C (stereo not drawn)	LASV entry inh inconclusive, FMDV inh inconclusive (no result: Marburg entry inh, HCV inh)
NS(=O)(=O)c1ccc(CCNC(=O)c2ccccc2Cc2ccccc2)cc1	HCMV antiviral -61 (no result: Marburg entry inh, LASV entry inh)
CNC(=O)c1c(NC(=O)c2nc(SCc3ccc(C)cc3)ncc2Cl)sc2c1CCCC2	Marburg entry inh inconclusive (no result: HCV inh)
COC(=O)Cc1ccc(NC(=O)c2ccc3c(c2)C(=O)N(CC2CCCO2)C3=O)cc1 (stereo not drawn)	FMDV inh 28.2µM
Cc1cnn(C(=O)c2cc(-c3ccccc3)nc3ccccc23)c1	none
Cn1c(=O)cc(OCCCC(=O)NCc2ccccn2)c2ccccc21	none
COc1ccccc1NC(=O)N(Cc1ccco1)Cc1cc2ccc(C)c(C)c2[nH]c1=O	Marburg entry inh inconclusive, LASV entry inh inconclusive, FMDV inh inconclusive, HCV inh inconclusive
Cc1ccc(OCCNC(=O)c2cccc(S(=O)(=O)NCc3ccccc3)c2)cc1	Marburg entry inh 6.31µM, LASV entry inh inconclusive, HCV inh inconclusive
COc1ccc(-c2cn(-c3ccc(OC)cc3)c3[n+]2-c2ccccc2CC3)cc1	Marburg entry inh inconclusive, LASV entry inh inconclusive, FMDV inh 15.8µM, HCMV antiviral -96.9
